Measurements reported in PubChem BioAssay (NCATS).
Inconclusive results are not listed. Calls of active or inactive are those of the source. Unless noted, the call rests on the fitted dose curve; in most records, active means well fitted curve in either direction with a large enough effect (not every such curve was filed as active); inconclusive means small, poorly fitted or top-dose-only effect, or another doubt; inactive means flat fitted curve, though single readings scatter.

Key:
[1] = target: Lysosomal acid glucosylceramidase (Homo sapiens) (UniProt P04062); experiment: Glucocerebrosidase-p2 (AID 348; in the data active means potency below about 10 µM; further: potency means the concentration at half of the fitted maximal effect); details: purified GBA, blue fluorogenic substrate, 40 min
Method in brief: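 Normal human glucocerebrosidase (0.2 nM) with blue fluorogenic substrate (80 uM final) in citrate/phosphate pH 5.9 with 10mM sodium taurocholate, 0.01% tween-20; 40 min RT, NaOH/glycine stop; fluorescence Ex 365/Em 440; AC50 from a titration from 0.6 nM upwards.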

[2] = AP1 Signaling Pathway (AID 357); details: ME-180 AP-1-bla reporter, EGF-induced, beta-lactamase ratio, 5 h; at 7.69 µM (top of the series) unless noted;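 further: ME-180 reporter cells stimulated with EGF at its EC50 level; on the % scale 0 is the no-effect control and ±100 the full control effect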
Method in brief: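 In this screen, ME-180 cells in Opti-MEM with 0.5% dialyzed FBS received EC50 EGF and compound titrations for 5 h. AP-1 reporter beta-lactamase was detected via CCF4 ratio, giving AC50 for positive and negative modulators.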

[3] = target: Cytochrome P450 1A2 (Homo sapiens) (UniProt P05177); experiment: p450-cyp1a2 (AID 410; calls by dose curve; further: potency means the concentration at half of the fitted maximal effect;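 on activity change, negative = inhibition: -100% = full effect of reference inhibitor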); details: recombinant CYP1A2, luciferin-ME demethylation, luminescence; series mostly up to 11.4 µM
Method in brief: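 20nM CYP1A2, 100uM Luciferin-ME (=Km), 100mM KPO4; cpd 10 min RT; +NADPH regen, 60 min RT; stop/detect 20 min; luminescence. Normalized to furafylline 57 uM = full inhibition.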

[4] = Stat Signaling Pathway (AID 446); details: ME-180 SIE beta-lactamase reporter, IL-6 stimulated, 5 h; at 7.69 µM (top of the series) unless noted;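 further: ME-180 cervical cancer cells given 40 pM IL-6 alongside compound; SIE-controlled beta-lactamase reporter measured as 460/530 nm FRET emission ratio; on the % scale 0 is the no-effect control and ±100 the full control effect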
Method in brief: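 FRET read-out (405 nm excitation, 460/530 nm emission) of a beta-lactamase reporter under a STAT-inducible element in ME-180 cervical carcinoma cells. Cells with compound receive 40 pM IL-6 for 5 h. Values are normalised to AC90 stimulation and AC90 JAK-inhibitor controls.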

[5] = target: Glucocorticoid receptor (Homo sapiens) (UniProt P04150); experiment: GR-GFP Redistribution (AID 450;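 active means compounds whose dose series gives a full or clear partial fitted curve of increased nuclear translocation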; further: potency means the concentration at half of the fitted maximal effect); details: U2OS GR-GFP nuclear translocation, laser cytometry, 2 h
[6] = target: Glucocorticoid receptor (Homo sapiens) (UniProt P04150); experiment: GR-EFC Redistribution (AID 451; calls by dose curve; further: potency means the concentration at half of the fitted maximal effect); details: CHO-K1 GR-EFC translocation, beta-gal luminescence, 2 h
Method in brief: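 Translocation of GR-ED fusion to nuclear EA restores b-gal, read by luminescence after 1 h room-temperature detection. Engineered CHO-K1 biosensor cells, 1,000/well, exposed 2 h at 37 C to titrations up to 46 uM final.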

[7] = target: Mitogen-activated protein kinase 10 (Mus musculus) (UniProt Q61831); experiment: JNK3 AlphaScreen Assay (AID 530); details: JNK3 lysate, c-Jun phosphorylation; series mostly up to 11.4 µM;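 further: kinase came from lysate of stimulated human HepG2 cells; signal reports phosphorylation of biotinylated GST-cJun 1-79 at Ser73 with 10 µM ATP; on the % scale 0 is the no-effect control and ±100 the full control effect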
Method in brief: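 Kinase buffer: 20 mM Tris-HCl pH 7.6, 10 mM MgCl2, 1 mM DTT, 0.1 mM Na3VO4, 0.01% Tween-20; ATP 10 uM. Substrate biotin-GST-cJun(1-79), enzyme from activated HepG2 lysates. Detection by Ser73 phospho-antibody AlphaScreen.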

[8] = target: 3',5'-cyclic-AMP phosphodiesterase 4B (Homo sapiens) (UniProt Q07343); experiment: qHTS Assay for Inhibitors of PDE-IV (AID 607; active means well fitted activation curve with a large enough effect in the main read-out, with a control signal flat, not every such curve was filed as active; further: % of control where 0% means no effect); details: HEK293 ACTOne CNG channel cells, membrane potential fluorescence; series mostly up to 22.9 µM
Method in brief: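 Cell-based read-out of cAMP via a modified cyclic nucleotide-gated channel and membrane potential dye (535/590 nm) in HEK293 cells expressing PDE4 endogenously. Compounds tested up to 22.9 uM final; 100 uM RO 20-1724 reference.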

[9] = target: Cytochrome P450 2D6 (Homo sapiens) (UniProt P10635); experiment: qHTS Assay for Inhibitors and Substrates of Cytochrome P450 2D6 (AID 891; active means well fitted curve in the direction sought with a large enough effect; an effect the other way counts as inactive or inconclusive; further: nearly all actives have a fitted effect of over 60% in size; further: potency means the concentration at half of the fitted maximal effect); details: recombinant CYP2D6, luciferin-ME EGE luminescence; series mostly up to 11.4 µM
Method in brief: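 Luminescent read-out of luciferin formed by 5 nM human CYP2D6 demethylating 30 uM Luciferin-ME EGE (Km level) over 60 min at room temperature after NADPH regeneration addition. Data normalized to full inhibition by 1.43 uM quinidine.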

[10] = target: Cytochrome P450 2C9 (Homo sapiens) (UniProt P11712); experiment: qHTS Assay for Inhibitors and Substrates of Cytochrome P450 2C9 (AID 883; active means well fitted curve in the direction sought with a large enough effect; an effect the other way counts as inactive or inconclusive; further: potency means the concentration at half of the fitted maximal effect; nearly all actives have a fitted effect of over 60% in size); details: recombinant CYP2C9, luciferin-H luminescence, 60 min; series mostly up to 11.4 µM
Method in brief: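 Inhibition of CYP2C9 is scored as loss of luminescence, with 57uM sulphaphenazole defining 100% inhibition. Substrate Luciferin-H is used at 100uM, equal to its KM; enzyme at 10nM in 25mM KPO4, 60 min at 37C with NADPH regeneration.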

[11] = target: Cytochrome P450 3A4 (Homo sapiens) (UniProt P08684); experiment: qHTS Assay for Activators of Cytochrome P450 3A4 (AID 885; active means well fitted curve in the direction sought with a large enough effect; an effect the other way counts as inactive or inconclusive; further: nearly all actives have a fitted effect of over 65% in size); details: recombinant CYP3A4, Luciferin-PPXE luminescence, 60 min; series mostly up to 11.4 µM
Method in brief: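 Luminescent readout of luciferin formed from 25 uM Luciferin-PPXE (KM level) by 20 nM CYP3A4 in 200 mM KPO4, with 60 min NADPH-driven reaction at room temperature after 10 min compound exposure. Ketoconazole (57 uM) defined 100% inhibition.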

[12] = target: Cytochrome P450 2C19 (Homo sapiens) (UniProt P33261); experiment: qHTS Assay for Inhibitors and Substrates of Cytochrome P450 2C19 (AID 899; active means well fitted curve in the direction sought with a large enough effect; an effect the other way counts as inactive or inconclusive; further: nearly all actives have a fitted effect of over 60% in size; further: potency means the concentration at half of the fitted maximal effect); details: recombinant CYP2C19, luciferin-H EGE luminescence; series mostly up to 11.4 µM
Method in brief: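 5nM enzyme + 10uM Luciferin-H EGE (=KM), 50mM KPO4; cpd pin-transferred, 10 min 37C; NADPH regen, 60 min 37C; stopped w/ luciferin detection reagent, 20 min; luminescence. Normalized to 57uM ketoconazole (AC100).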

[13] = qHTS Assay for Identification of Small Molecule Agonists for Hypoxia Response Element Signaling Pathway (AID 914; active means well fitted activation curve with a large enough effect in the signal ratio, with a control signal flat, not every such curve was filed as active; the % refers to the signal ratio; further: % of control where 0% means no effect); details: ME-180 (cervical carcinoma) HRE-bla reporter, beta-lactamase ratio, CoCl2, 17 h; activation: hits give high values
Method in brief: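 HRE-bla ME-180 cells, overnight plating in Opti-MEM with 0.5% dialyzed FBS; cpd titration + EC50 CoCl2, 17 h, 37 degrees Celsius; CCF4 2.5 h RT; 460/530 nm ratio; AC50.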

[14] = target: Cytochrome P450 3A4 (Homo sapiens) (UniProt P08684); experiment: qHTS Assay for Inhibitors and Substrates of Cytochrome P450 3A4 (AID 884; active means well fitted curve in the direction sought with a large enough effect; an effect the other way counts as inactive or inconclusive; further: nearly all actives have a fitted effect of over 50% in size; further: potency means the concentration at half of the fitted maximal effect); details: recombinant CYP3A4, Luciferin-PPXE luminescence; series mostly up to 57.1 µM
Method in brief: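 Luminescent readout of luciferin produced by CYP3A4 (20 nM) dealkylation of Luciferin-PPXE, 25 uM (its KM). NADPH-driven reaction ran 60 min at RT after 10 min compound preincubation; data scaled to 57 uM ketoconazole as 100% inhibition.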

[15] = NFAT Signaling Pathway (AID 444); details: Jurkat NFAT-bla M1, carbachol, beta-lactamase ratio, 5 h; at 7.69 µM (top of the series) unless noted;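 further: carbachol stimulus at about its EC50 of 1 µM final; on the % scale 0 is the no-effect control and ±100 the full control effect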
Method in brief: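 Read-out: CCF4 FRET ratio (460 nm/530 nm) after 1 h RT dye loading, used for %activity and AC50 from titration series. Cells: Jurkat NFAT-β-lactamase/M1 line, treated with compound plus 1 uM carbachol for 5 h, 37 °C.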

[16] = target: ATP-dependent 6-phosphofructokinase (Trypanosoma brucei brucei) (UniProt O15648); experiment: qHTS Assay to Find Inhibitors of T. brucei phosphofructokinase: hit validation (AID 492961; active means well fitted curve in the direction sought with a large enough effect; an effect the other way counts as inactive or inconclusive); details: T. brucei PFK, ADP-Glo luminescence; series mostly up to 51.4 µM
Method in brief: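 In this biochemical qHTS validation, titrated compounds were tested against 1.25 nM PFK with 0.1 mM ATP and 0.5 mM F6P. Percent activity came from controls lacking or containing enzyme.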

[17] = qHTS profiling for inhibitors of Plasmodium falciparum proliferation (AID 504749; active means well fitted curve in the direction sought with a large enough effect; an effect the other way counts as inactive or inconclusive;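 further: 0% = DMSO vehicle and full inhibition = artemisinin control; nearly all actives have a fitted effect of over 60% in size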); details: P. falciparum in erythrocytes, SYBR Green DNA, 72 h, at 28.7 µM (top of the series)
Method in brief: (§1)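 In a 72 h erythrocytic culture (37 C, humidified, 5% CO2) at 2.5% hematocrit and 0.3% starting parasitemia, compounds were tested; SYBR Green I in detergent lysis buffer stained parasite DNA overnight.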

AS120 = experiment: as above; details: P. falciparum in erythrocytes, SYBR Green DNA, 72 h; series mostly up to 28.7 µM
Method in brief: as §1

ATS189 = experiment: as above; details: P. falciparum in erythrocytes, SYBR Green DNA, 72 h; series mostly up to 28.7 µM
Method in brief: as §1

W2 = experiment: as above; details: P. falciparum in erythrocytes, SYBR Green DNA, 72 h; series mostly up to 28.7 µM
Method in brief: as §1

Chain of Glucocorticoid receptor (Homo sapiens) (P04150 whole entry, looked up, the tested form may be a part): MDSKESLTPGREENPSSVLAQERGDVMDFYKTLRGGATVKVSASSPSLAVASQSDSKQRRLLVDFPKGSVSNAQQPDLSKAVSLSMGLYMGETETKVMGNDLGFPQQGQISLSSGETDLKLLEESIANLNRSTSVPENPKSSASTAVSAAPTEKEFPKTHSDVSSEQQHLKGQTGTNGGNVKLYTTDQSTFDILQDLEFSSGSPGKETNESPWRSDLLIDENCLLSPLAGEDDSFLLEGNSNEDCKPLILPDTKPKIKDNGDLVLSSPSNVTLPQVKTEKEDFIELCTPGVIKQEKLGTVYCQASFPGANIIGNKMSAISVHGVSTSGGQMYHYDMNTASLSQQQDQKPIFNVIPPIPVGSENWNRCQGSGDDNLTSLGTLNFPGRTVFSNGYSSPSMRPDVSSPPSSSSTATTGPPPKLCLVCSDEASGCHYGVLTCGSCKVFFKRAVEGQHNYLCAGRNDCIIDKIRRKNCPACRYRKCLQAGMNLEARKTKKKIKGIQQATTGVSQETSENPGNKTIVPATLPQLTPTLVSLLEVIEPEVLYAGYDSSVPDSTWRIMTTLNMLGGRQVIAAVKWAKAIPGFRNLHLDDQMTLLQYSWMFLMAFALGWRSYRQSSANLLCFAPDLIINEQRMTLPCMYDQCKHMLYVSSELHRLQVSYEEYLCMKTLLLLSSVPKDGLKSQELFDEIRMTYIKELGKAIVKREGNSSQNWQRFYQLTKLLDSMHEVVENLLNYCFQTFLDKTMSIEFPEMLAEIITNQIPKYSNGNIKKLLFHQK
Chain of Cytochrome P450 3A4 (Homo sapiens) (P08684 whole entry, looked up): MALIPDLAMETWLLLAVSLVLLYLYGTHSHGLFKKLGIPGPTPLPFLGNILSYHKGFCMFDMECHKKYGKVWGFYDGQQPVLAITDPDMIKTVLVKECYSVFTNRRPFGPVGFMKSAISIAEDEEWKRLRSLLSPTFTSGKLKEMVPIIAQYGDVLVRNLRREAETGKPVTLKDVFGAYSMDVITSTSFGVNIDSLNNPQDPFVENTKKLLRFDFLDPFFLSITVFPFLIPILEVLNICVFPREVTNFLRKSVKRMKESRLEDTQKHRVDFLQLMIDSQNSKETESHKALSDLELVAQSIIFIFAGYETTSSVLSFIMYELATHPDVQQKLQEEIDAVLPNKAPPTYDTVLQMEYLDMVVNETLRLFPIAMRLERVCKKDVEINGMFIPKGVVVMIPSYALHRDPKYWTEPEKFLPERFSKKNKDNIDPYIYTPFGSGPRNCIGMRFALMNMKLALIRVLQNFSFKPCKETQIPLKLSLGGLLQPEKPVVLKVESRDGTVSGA
Chain of 3',5'-cyclic-AMP phosphodiesterase 4B (Homo sapiens) (Q07343 whole entry, looked up): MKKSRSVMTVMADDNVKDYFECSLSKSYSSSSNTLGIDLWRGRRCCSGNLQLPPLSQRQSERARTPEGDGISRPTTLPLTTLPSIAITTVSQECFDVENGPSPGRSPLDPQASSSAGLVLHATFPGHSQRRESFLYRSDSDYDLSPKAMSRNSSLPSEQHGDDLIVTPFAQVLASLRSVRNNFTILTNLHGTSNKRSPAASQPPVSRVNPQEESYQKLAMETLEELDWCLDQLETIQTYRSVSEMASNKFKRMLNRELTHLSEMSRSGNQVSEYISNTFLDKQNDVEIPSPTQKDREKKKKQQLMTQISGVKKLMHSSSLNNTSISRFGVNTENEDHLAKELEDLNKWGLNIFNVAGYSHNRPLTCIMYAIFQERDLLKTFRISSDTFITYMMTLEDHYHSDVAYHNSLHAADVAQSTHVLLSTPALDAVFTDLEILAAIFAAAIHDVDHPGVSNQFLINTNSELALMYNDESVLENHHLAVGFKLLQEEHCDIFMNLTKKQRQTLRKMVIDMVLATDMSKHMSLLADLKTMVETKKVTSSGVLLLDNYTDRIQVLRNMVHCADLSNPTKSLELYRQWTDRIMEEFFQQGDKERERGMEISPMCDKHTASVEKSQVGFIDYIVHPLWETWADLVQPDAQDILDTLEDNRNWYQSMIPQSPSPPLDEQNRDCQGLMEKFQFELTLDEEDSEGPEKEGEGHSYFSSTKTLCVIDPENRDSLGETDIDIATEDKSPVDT
Chain of Cytochrome P450 2D6 (Homo sapiens) (P10635 whole entry, looked up): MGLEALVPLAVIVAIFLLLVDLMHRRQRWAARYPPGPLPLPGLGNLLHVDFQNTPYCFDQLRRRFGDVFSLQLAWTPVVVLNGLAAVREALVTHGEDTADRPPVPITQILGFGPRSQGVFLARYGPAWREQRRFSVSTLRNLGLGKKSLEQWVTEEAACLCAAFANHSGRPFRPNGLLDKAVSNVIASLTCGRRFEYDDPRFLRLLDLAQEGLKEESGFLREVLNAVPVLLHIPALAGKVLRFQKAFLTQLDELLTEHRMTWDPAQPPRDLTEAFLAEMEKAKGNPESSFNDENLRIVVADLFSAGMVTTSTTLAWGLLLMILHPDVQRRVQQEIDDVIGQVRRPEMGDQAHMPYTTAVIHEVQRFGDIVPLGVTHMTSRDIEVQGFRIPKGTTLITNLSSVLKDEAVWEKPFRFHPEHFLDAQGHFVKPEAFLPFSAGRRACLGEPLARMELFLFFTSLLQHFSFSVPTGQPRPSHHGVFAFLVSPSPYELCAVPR
Chain of Cytochrome P450 1A2 (Homo sapiens) (P05177 whole entry, looked up): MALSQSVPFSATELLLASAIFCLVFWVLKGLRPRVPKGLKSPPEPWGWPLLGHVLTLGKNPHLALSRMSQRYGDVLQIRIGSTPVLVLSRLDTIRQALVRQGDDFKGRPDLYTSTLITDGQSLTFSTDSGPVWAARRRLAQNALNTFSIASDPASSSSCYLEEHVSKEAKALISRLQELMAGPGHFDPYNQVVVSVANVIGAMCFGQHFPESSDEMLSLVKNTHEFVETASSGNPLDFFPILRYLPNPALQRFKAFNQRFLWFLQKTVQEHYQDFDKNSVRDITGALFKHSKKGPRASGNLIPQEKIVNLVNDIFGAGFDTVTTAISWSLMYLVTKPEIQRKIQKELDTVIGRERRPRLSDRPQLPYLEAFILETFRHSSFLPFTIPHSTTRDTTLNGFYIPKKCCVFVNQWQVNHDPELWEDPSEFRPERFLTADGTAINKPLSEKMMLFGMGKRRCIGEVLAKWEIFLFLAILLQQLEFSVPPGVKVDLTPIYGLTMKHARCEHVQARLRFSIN
Chain of Cytochrome P450 2C19 (Homo sapiens) (P33261 whole entry, looked up): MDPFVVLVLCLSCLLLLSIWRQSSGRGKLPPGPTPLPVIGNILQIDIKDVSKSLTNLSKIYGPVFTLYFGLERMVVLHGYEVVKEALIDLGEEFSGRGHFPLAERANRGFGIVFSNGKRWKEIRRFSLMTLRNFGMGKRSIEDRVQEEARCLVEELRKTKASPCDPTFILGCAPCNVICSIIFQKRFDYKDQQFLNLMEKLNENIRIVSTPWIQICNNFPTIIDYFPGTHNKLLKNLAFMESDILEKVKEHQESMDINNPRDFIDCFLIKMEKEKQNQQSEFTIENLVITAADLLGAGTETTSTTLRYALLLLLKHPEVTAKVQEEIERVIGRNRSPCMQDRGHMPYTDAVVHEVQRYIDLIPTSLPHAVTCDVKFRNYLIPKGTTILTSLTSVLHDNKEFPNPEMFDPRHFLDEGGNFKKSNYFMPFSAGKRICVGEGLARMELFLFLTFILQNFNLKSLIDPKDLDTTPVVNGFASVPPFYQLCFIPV
Chain of Lysosomal acid glucosylceramidase (Homo sapiens) (P04062 whole entry, looked up): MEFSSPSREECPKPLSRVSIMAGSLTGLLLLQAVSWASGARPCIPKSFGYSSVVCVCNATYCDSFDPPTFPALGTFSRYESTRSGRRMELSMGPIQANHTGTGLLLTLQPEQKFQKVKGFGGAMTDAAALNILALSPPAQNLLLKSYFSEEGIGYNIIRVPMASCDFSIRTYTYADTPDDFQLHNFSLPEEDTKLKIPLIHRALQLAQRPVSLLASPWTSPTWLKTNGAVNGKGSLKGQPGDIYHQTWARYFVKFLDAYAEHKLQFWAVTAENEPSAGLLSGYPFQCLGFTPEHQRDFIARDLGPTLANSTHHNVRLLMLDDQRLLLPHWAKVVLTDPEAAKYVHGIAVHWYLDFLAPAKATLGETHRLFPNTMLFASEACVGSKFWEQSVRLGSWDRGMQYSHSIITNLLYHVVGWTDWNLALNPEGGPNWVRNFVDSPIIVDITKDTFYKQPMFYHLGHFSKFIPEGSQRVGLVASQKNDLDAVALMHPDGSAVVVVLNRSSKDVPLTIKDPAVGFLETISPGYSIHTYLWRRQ
Chain of Cytochrome P450 2C9 (Homo sapiens) (P11712 whole entry, looked up): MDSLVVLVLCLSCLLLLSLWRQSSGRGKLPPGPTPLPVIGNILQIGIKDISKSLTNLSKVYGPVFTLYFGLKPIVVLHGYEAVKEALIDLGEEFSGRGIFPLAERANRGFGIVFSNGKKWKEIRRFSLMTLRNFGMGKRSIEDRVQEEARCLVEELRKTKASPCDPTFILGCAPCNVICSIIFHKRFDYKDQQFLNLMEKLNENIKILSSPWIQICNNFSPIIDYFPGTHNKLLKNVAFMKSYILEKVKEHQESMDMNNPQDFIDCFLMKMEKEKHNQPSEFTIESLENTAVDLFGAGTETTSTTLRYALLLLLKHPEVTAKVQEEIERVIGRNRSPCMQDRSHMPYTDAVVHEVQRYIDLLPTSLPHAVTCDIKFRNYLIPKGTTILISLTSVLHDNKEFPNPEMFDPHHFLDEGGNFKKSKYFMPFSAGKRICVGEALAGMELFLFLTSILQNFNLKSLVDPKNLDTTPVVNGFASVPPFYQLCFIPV

Clc1ccc2c(NCCNC3CCCCC3)ccnc2c1
active: Potency [9] 3.16 µM
inactive: Potency [1] > 11.4 µM | activity change, negative = inhibition [2] 5.59% | activity change, negative = inhibition [3] -10.2% [at 2.29 µM] | activity, negative = inhibition [4] 3.49% | Potency [5] > 46 µM | Potency [6] > 9.22 µM | Potency [7] | Potency [8]

Cc1c2cccc(Sc3ccccc3)c2c2c3c(cccc13)[S+](c1ccccc1)C2 (configuration not stated)
inactive: Potency [1] > 11.4 µM | activity change, negative = inhibition [2] -7.04% | activity change, negative = inhibition [3] -17.3% [at 2.29 µM] | Potency [5] > 46 µM | Potency [7] | Potency [8] | Potency [11] | activation [13] -19.6%
active: Potency [10] 2.51 µM | Potency [12] 0.0631 µM

OC1CC2CC[C@H](C1)N2CCCN1c2ccccc2Sc2ccc(Cl)cc21 (some centres not stated)
inactive: Potency [1] > 11.4 µM | activity change, negative = inhibition [2] 18.1% | Potency [3] | Potency [5] > 46 µM | Potency [6] > 9.22 µM | Potency [7] | Potency [8]
active: Potency [9] 0.0631 µM

CC(C)Cn1cnc2c(SCc3ccc(Cl)cc3Cl)nc(N)nc21
active: Potency [3] 1.26 µM | Potency [14] 3.98 µM | Potency [12] 2 µM
inactive: Potency [1] > 11.4 µM | activity change, negative = inhibition [2] -27.8% | Potency [5] > 46 µM | Potency [6] > 9.22 µM | Potency [7] | Potency [8] | Potency [11]

CC1(C)S[C@@H]2[C@H](NC(=O)Cc3ccccc3)C(=O)N2[C@@H]1C(=O)O
inactive: Potency [1] > 11.4 µM | activity change, negative = inhibition [2] 11.5% | activity change, negative = inhibition [15] 4.82% | activity, negative = inhibition [4] -4.4% | Potency [5] > 46 µM | Potency [6] > 9.22 µM | Potency [7] | Potency [8] | outcome [16] | activity, negative = inhibition ([17]; parasite line A) 2.23% | activity, negative = inhibition ([17]; parasite line B) 9.91% | Potency (AS120) | Potency (ATS189) | Potency (W2)

O=C=Nc1ccc(Cc2ccc(N=C=O)cc2)cc1 (tested in a mixture with another compound)
inactive: Potency [1] > 11.4 µM | activity change, negative = inhibition [2] -8.4% | activity, negative = inhibition [4] -1.09% | Potency [7] | Potency [8]
active: Potency [3] 5.01 µM

CSc1ncnc2c1ncn2CC(=O)[C@H]1CC[C@H]2[C@H]3CCC4=CC(=O)CC[C@@]4(C)[C@@H]3CC[C@@]12C
active: Potency [3] 3.98 µM
inactive: Potency [1] > 11.4 µM | activity change, negative = inhibition [2] -21.5% | Potency [5] > 46 µM | Potency [6] > 9.22 µM | Potency [7] | Potency [8] | activity change, negative = inhibition [14] -20.1% [at 11.4 µM] | Potency [9] | Potency [12]
